# Assay results taken from the supplement of paper PMC10121225.
# Structures can show the parent of a compound that is named as a salt.
# Test system: hN + hpA co-culture (H1 iNGN2 human neurons + human primary astrocytes)
# Assay: presynaptic density (SYNAPSIN1 puncta per MAP2 neurite area), Z-score vs DMSO controls; higher = more presynaptic puncta (synapse-promoting)
# Details: 3 µM; 72 h
# 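Note: immunostained co-cultures imaged by high-content microscopy, Z-score per plate against mean and SD of 0.1% DMSO wells, compounds added on differentiation day 18, analysed day 21.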
row,Compound,presynaptic density (Z-score)
1,O=C(O)/C=C/c1ccc(Cn2ccnc2)cc1 [Ozagrel],-0.554
2,O=C(Cc1ccc(-c2ccc(OCCN3CCOCC3)cc2)cn1)NCc1ccccc1,-5.26
3,O=C(Nc1nc2cccc(-c3ccc(CN4CCS(=O)(=O)CC4)cc3)n2n1)C1CC1 [Filgotinib (GLPG0634)],-0.645
4,COc1ccc2c(c1)c(CC(=O)N1CCOCC1)c(C)n2C(=O)c1ccc(Cl)cc1,-0.448
5,CC1=C(/C=C/C(C)=C/C=C/C(C)=C\C(=O)O)C(C)(C)CCC1 [Isotretinoin],-2.56
6,COc1c(O)cc2c(c1O)[C@@H]1O[C@H](CO)[C@@H](O)[C@H](O)[C@H]1OC2=O,0.361
7,COc1cc(Nc2ncc(F)c(Nc3ccc4c(n3)N(COP(=O)(O)O)C(=O)C(C)(C)O4)n2)cc(OC)c1OC [Fostamatinib (R788)],0.149
8,COc1nc(C)cnc1NS(=O)(=O)c1cccnc1-c1ccc(-c2nnco2)cc1 [Zibotentan (ZD4054)],-1.1
9,CCOc1ccc(Cc2cc([C@@H]3O[C@H](CO)[C@@H](O)[C@H](O)[C@H]3O)ccc2Cl)cc1 [Dapagliflozin],0.756
10,COCCCC/C(=N\OCCN)c1ccc(C(F)(F)F)cc1 [Fluvoxamine maleate],-0.239
11,C#CCC(Cc1cnc2nc(N)nc(N)c2n1)c1ccc(C(=O)N[C@@H](CCC(=O)O)C(=O)O)cc1 (stereo partly drawn) [Pralatrexate],0.0678
12,Cc1cc2c(cc1CC(=O)c1sccc1S(=O)(=O)Nc1onc(C)c1Cl)OCO2 [Sitaxentan sodium],-0.569
13,Cc1ccc(S(=O)(=O)NC(=O)NN2CC3CCCC3C2)cc1 (stereo not drawn),0.0878
